Columns and labels:
Experiment in all cases: yeast three-hybrid, YBZ-1, SC-Leu-His + 0.5 mM 3-AT, 4 days
Settings in all cases: tags: N-Gal4 AD-HA kept; label: inside an RPR1-promoter hybrid RNA with tandem MS2 sites; ssRNA
PUM1 PUF domain R3-YFV = PUM1 PUF domain R3-YFV (Homo sapiens, UniProt Q14671 828-1176, C935Y;R936F;Q939V)
Procedure, shortened: (§1)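 Each repeat of the Pumilio-1 PUF domain was randomized at its three base-contacting residues, and these libraries were co-expressed from a centromeric plasmid with matching RNA elements in strain YBZ-1. After four days on SC-Leu (input) or SC-Leu-His + 0.5 mM 3-AT (selection), the repeat regions were PCR-amplified and Illumina-sequenced. The interaction score compares variant frequency between input and selection as a log change, computed in log2 with a pseudocount of 1 for absent variants.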

PUM1 PUF domain R3-LFN = PUM1 PUF domain R3-LFN (Homo sapiens, UniProt Q14671 828-1176, C935L;R936F;Q939N)
Chain of PUM1 PUF domain R3-LFN (Q14671 828-1176 C935L/R936F/Q939N): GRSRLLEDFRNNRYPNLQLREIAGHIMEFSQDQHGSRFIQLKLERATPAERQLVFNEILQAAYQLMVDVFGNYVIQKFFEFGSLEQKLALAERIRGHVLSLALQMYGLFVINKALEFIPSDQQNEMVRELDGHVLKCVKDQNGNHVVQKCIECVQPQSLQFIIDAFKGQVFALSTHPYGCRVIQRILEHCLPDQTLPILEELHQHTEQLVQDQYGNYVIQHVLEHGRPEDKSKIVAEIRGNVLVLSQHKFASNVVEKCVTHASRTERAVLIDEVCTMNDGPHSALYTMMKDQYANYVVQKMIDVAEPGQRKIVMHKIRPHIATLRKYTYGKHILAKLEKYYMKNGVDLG
Procedure, shortened: as §1

PUM1 PUF domain R8-LFN = PUM1 PUF domain R8-LFN (Homo sapiens, UniProt Q14671 828-1176, N1122L;Y1123F;Q1126N)
Chain of PUM1 PUF domain R8-LFN (Q14671 828-1176 N1122L/Y1123F/Q1126N): as the sequence (Q14671 828-1176 C935L/R936F/Q939N) above, with L108C, F109R, N112Q, N295L, Y296F, Q299N counted along it
Procedure, shortened: as §1

PUM1 PUF domain R4-RVF = PUM1 PUF domain R4-RVF (Homo sapiens, UniProt Q14671 828-1176, N971R;H972V;Q975F)
Chain of PUM1 PUF domain R4-RVF (Q14671 828-1176 N971R/H972V/Q975F): as the sequence (Q14671 828-1176 C935L/R936F/Q939N) above, with L108C, F109R, N112Q, N144R, H145V, Q148F counted along it
Procedure, shortened: as §1

PUM1 PUF domain R5-PRV = PUM1 PUF domain R5-PRV (Homo sapiens, UniProt Q14671 828-1176, C1007P;Q1011V)
Chain of PUM1 PUF domain R5-PRV (Q14671 828-1176 C1007P/Q1011V): as the sequence (Q14671 828-1176 C935L/R936F/Q939N) above, with L108C, F109R, N112Q, C180P, Q184V counted along it
Procedure, shortened: as §1

PUM1 PUF domain R3-RTA = PUM1 PUF domain R3-RTA (Homo sapiens, UniProt Q14671 828-1176, C935R;R936T;Q939A)
Chain of PUM1 PUF domain R3-RTA (Q14671 828-1176 C935R/R936T/Q939A): as the sequence (Q14671 828-1176 C935L/R936F/Q939N) above, with L108R, F109T, N112A counted along it
Procedure, shortened: as §1

Chain of PUM1 PUF domain R3-YFV (Q14671 828-1176 C935Y/R936F/Q939V): as the sequence (Q14671 828-1176 C935L/R936F/Q939N) above, with L108Y, N112V counted along it

GGCUAGAACUAGUGGAUCCCCCGGCGCCCGGCGGCUCGAGCCCGGGUAAGUGUAAGUAGUCUGCAUGCCGCCGGGCGCCAUGCCUGCAGGUCGACUCUAGAAAACAUG
binding signal (PUM1 PUF domain R3-YFV): 4.24 log2 enrichment (interaction score) | binding signal (PUM1 PUF domain R3-LFN): 5.99 log2 enrichment (interaction score)

GGCUAGAACUAGUGGAUCCCCCGGCGCCCGGCGGCUCGAGCCCGGGUAAGUGUAAAUAGUCUGCAUGCCGCCGGGCGCCAUGCCUGCAGGUCGACUCUAGAAAACAUG
binding signal (PUM1 PUF domain R8-LFN): 0.52 log2 enrichment (interaction score) | binding signal (PUM1 PUF domain R3-YFV): 1.56 log2 enrichment (interaction score) | binding signal (PUM1 PUF domain R4-RVF): 2.93 log2 enrichment (interaction score) | binding signal (PUM1 PUF domain R5-PRV): 3.15 log2 enrichment (interaction score)

GGCUAGAACUAGUGGAUCCCCCGGCGCCCGGCGGCUCGAGCCCGGGUAAGCGUAAAUAGUCUGCAUGCCGCCGGGCGCCAUGCCUGCAGGUCGACUCUAGAAAACAUG
binding signal (PUM1 PUF domain R8-LFN): 2.16 log2 enrichment (interaction score)

GGCUAGAACUAGUGGAUCCCCCGGCGCCCGGCGGCUCGAGCCCGGGUAAGUGUAAUUAGUCUGCAUGCCGCCGGGCGCCAUGCCUGCAGGUCGACUCUAGAAAACAUG
binding signal (PUM1 PUF domain R3-RTA): 3.27 log2 enrichment (interaction score) | binding signal (PUM1 PUF domain R3-YFV): 0.45 log2 enrichment (interaction score)
